# Bioassay records from PubChem BioAssay.
# Hits are enriched below; roughly 2.4% of the tested compounds scored in any of these assays.
# Pol eta inh: blocks human DNA polymerase eta activity; Q9Y253; recombinant Pol eta, fluorescent DNA replication assay; Potency, µM (highest dose often 114 µM), inactives show at the highest dose activity change, negative = inhibition, hits mostly inhibitors; 390,000 compounds, 1.2% hits; AID 588591; further: on the % scale 0 is the no-effect control and ±100 the full control effect
# Target sequence (Q9Y253 whole entry, looked up): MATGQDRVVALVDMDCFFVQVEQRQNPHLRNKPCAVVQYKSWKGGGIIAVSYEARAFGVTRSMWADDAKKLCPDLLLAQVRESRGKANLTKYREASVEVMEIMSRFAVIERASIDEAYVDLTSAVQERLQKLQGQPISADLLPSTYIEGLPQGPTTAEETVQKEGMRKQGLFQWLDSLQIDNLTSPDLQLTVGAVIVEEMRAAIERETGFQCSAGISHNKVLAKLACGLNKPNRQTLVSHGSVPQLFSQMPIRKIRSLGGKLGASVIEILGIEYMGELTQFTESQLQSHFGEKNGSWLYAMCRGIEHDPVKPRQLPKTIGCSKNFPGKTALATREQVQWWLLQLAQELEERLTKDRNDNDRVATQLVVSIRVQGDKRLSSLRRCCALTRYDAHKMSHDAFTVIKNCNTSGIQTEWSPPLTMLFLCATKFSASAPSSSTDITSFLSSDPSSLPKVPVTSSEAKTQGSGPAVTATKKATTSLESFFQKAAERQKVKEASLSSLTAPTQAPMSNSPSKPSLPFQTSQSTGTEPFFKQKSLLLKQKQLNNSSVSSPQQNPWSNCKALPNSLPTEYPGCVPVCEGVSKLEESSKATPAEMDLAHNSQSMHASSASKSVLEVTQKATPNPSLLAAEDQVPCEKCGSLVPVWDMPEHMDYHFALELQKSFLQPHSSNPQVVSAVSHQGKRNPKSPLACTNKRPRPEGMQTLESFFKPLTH
#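 Pol eta (10 nM) was preincubated with compounds for 15 min at room temperature, after which fluorescent replication substrate (50 nM final) was added to start the reaction. Fluorescence was read kinetically at 0 and 10 min.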
# GLS inhibitor: inhibitors of human glutaminase (GLS) | GLS enzymatic activity, qHTS titration | AID 624170 | 410,000 compounds, 0.21% hits | O94925 | Potency, µM (doses to about 45.5 µM), without a hit: top-dose activity change, negative = inhibition, actives largely listed as inhibitors; further: on the % scale 0 is the no-effect control and ±100 the full control effect
#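 Enzyme dispensed in phosphate buffer (45 mM, pH 8.2, 0.02% Tween-20), compounds pinned in, then 1 mM L-glutamine solution and the glutamate oxidase–HRP–Amplex Red mix added; fluorescence read immediately and again after 30 min at room temperature.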
# POLI inh: inhibitors of human DNA polymerase iota; Pol iota fluorescent replication assay, 10 min; Potency, µM (highest dose often 115 µM), for the others: top-dose activity, negative = inhibition, usual class: inhibitors; 390,000 compounds, 1% hits; Q9UNA4
#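 Fluorescent replication assay read twice, at 0 min and 10 min after adding 50 nM (final) substrate. Enzyme (10 nM) and compounds were first incubated 15 min at room temperature; enzyme-free buffer wells were negative controls.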
# POLK inh: DNA polymerase kappa (human) inhibition; Potency, µM (highest dose often 107 µM), for the others: at the highest dose activity, negative = inhibition, usual class: inhibitors; purified Pol kappa, fluorescent DNA synthesis assay, 10 min; AID 588579; 400,000 compounds, 0.53% hits; further: on the % scale 0 is the no-effect control and ±100 the full control effect
#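 10 nM Pol kappa was preincubated with compounds for 15 min at room temperature. Reaction started with 50 nM (final) substrate. Fluorescence read kinetically at 0 and 10 min.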
# POLB inh: DNA polymerase beta (human) inhibition; P06746; Pol beta primer extension/strand displacement, fluorescence kinetic; Potency, µM (highest dose often 114 µM), for the others: at the top dose activity change, negative = inhibition, usual class: inhibitors; 340,000 compounds, 1.3% hits; AID 485314; further: on the % scale 0 is the no-effect control and ±100 the full control effect
#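 Pol beta (10 nM) and compounds were preincubated 15 min at room temperature, then 50 nM substrate (final) started primer extension/strand displacement. Reads were taken at 0 and 10 min; concentration-response data were fitted to a four-parameter Hill equation.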
# KAT2A inh: blocks human GCN5L2 histone acetyltransferase; Q92830; GCN5L2 HAT assay, ThioGlo1 CoA-SH fluorescence; Potency, µM (highest dose often 58.9 µM), for the others: at the top dose activity change, negative = inhibition, actives largely listed as inhibitors; 390,000 compounds, 0.21% hits; further: on the % scale 0 is the no-effect control and ±100 the full control effect
#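 Titration-based screen in which CoA formation is detected via maleimide probe ThioGlo1 (50uM) turning fluorescent on thiol reaction; substrates H3(1-25) 75uM and acetyl-CoA 70uM, GCN5L2 20nM, 20 min incubation at room temperature.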
# * marks the source's active call; other numbers are inactive results; ? = inconclusive; nt = not tested or not shown; ! = a repeat was not active; [ ] = another dose, or the depositor's remark. The call rests on the fitted dose curve; in most records, active means well fitted inhibition curve with a large enough effect; inconclusive means small, poorly fitted or top-dose-only effect, or another doubt; inactive means no such curve, though single readings can be large or run the other way. Potency means the concentration at half of the fitted maximal effect.
SMILES,Pol eta inh,GLS inhibitor,POLI inh,POLK inh,POLB inh,KAT2A inh
CCCCn1c(O)c(/C=C2\C=Nc3ccccc32)c(=O)[nH]c1=O,-5.3%,2.2%,?,-5.8%,-2.2%,4.7%
O=C1NC(=O)N(c2ccc3c(c2)OCO3)C(=O)/C1=C\c1ccc(-c2ccccc2C(=O)O)o1,10µM*,-27.4%,20µM*,79.4µM*,10µM*,-16.5%
CC[C@H](C)/C=C(C)/C=C/C1=CC2=C(Cl)C(=O)[C@](C)(OC(C)=O)C(=O)C2=CO1,20µM*,5.2%,50.1µM*,79.4µM*,nt,?
O=C(O)c1cc[c]([Hg][Cl])cc1,-11.5%,?,1.78µM*,-4.2%[60.1 µM],14.1µM*,0.251µM*
O=C(NCc1ccc2c(c1)CCN2C(=O)c1ccccc1)Nc1cccc(C(F)(F)F)c1,?,-9.0%,6.8%,-6.1%[60.1 µM],-15.3%,-24.1%
CC(=O)N1CCN(c2ccc(OCC3CO[C@@](Cn4ccnc4)(c4ccc(Cl)cc4Cl)O3)cc2)CC1 (stereo partly drawn),nt,nt,nt,-4.1%[60.1 µM],nt,-1.6%
CC12CCC(=O)CC1CCC1C2CCC2(C)C1CCC2(C)O (stereo not drawn),nt,-0.5%,nt,nt,nt,nt
O=C(Nc1cc(C(F)(F)F)cc(C(F)(F)F)c1)c1cccn(Cc2ccccc2Cl)c1=O,-14.5%,-4.8%,8.2%,-7.6%[60.1 µM],-14.4%,-7.7%
COc1ccc(CNC(=O)c2ccc(C(C)C)cc2)cc1,-7.9%,9.6%,41.7%,-10.3%,-5.2%,-0.7%
CC[C@H](OC(C)=O)C(C[C@H](C)NC)(c1ccccc1)c1ccccc1,nt,5.0%[99.4 µM],nt,nt,nt,nt
O=c1[nH]c(=O)n(-c2cccc(F)c2)c(O)c1/C=C1\C=Nc2ccccc21,-25.3%,-15.5%,14.1µM*,-10.2%,2.3%,-10.7%
C=CCC1=C(C)C(OC(=O)C2C(C=C(C)C)C2(C)C)CC1=O (stereo not drawn),nt,-13.6%[99.4 µM],nt,nt,nt,nt
O=C1NC(=O)[C@]2(Cc3ccccc3N3CCN(c4ccccc4)CC32)C(=O)N1c1ccccc1 (stereo partly drawn),44.7µM*,23.2%,?,?,-4.8%,-4.9%
O=C(O)c1ccc(-n2c(O)c(/C=C3\C=Nc4ccccc43)c(=O)[nH]c2=O)cc1,50.1µM*,12.2%,?,-5.4%,-13.5%,-4.1%
COc1ccc(C(=O)O)cc1OC,0.3%,1.6%,1.9%,1.2%,nt,-0.7%
CNC[C@H](O)c1ccc(OC(=O)C(C)(C)C)c(OC(=O)C(C)(C)C)c1,nt,-3.7%[20 µM],nt,-9.9%[19.4 µM],nt,?
O=C1NC(=O)[C@]2(Cc3ccccc3N3CCN(c4ccccc4)CC32)C(=O)N1Cc1ccccc1 (stereo partly drawn),20µM*,6.3%,?,-11.7%,-17.1%,-16.3%
Cc1cnc2c(C(=O)O)c(Cl)ccc2c1,nt,nt,nt,14.5%[60.1 µM],nt,5.2%
C=CCOc1ccc(CC2C(=O)N(C)C(=O)N(C)C2=O)cc1,15.8µM*,-5.6%,?,-16.3%,?,-12.7%
O=C(O)c1ccccc1-c1c2cc(Br)c(=O)cc-2oc2[c]([Hg])c(O)c(Br)cc12,nt,-20.2%[20 µM],nt,15.8µM*,nt,3.16µM*!
NC(=O)CI,-6.8%[57.1 µM],nt,4.9%[58.9 µM],-14.8%[60.1 µM],?,10µM*
O=c1c2ccccc2nc(/C=C/c2ccc(O)cc2)n1-c1cccc(O)c1,56.2µM*,7.3%,25.1µM*,?,3.98µM*,?
Cc1ccc(N2C(=O)/C(=C/c3ccc(CN(CCC#N)S(C)(=O)=O)o3)C(=O)NC2=S)cc1,2.24µM*,11.2µM*,3.16µM*,17.8µM*,6.31µM*,-29.3%
O=c1c2ccccc2nc(/C=C/c2ccc(O)cc2)n1-c1ccc(O)cc1,?,1.7%,-12.3%,6.5%,?,-0.4%
COc1ccc(CCNCC2CCCO2)cc1 (stereo not drawn),-4.1%,-4.1%,10.4%,-1.8%,38.1%,-0.3%
SMILES,Pol eta inh,GLS inhibitor,POLI inh,POLK inh,POLB inh,KAT2A inh
CCOc1cccc(OCC)c2c(C)[n+](CC3CCCO3)c(C)c1-2 (stereo not drawn),44.7µM*,10.8%,?,25.1µM*,22.4µM*,-15.1%
O=C(Nc1cc(C(F)(F)F)cc(C(F)(F)F)c1)c1cc(Cl)ccc1O,nt,nt,nt,29.9µM*!,nt,?
O=C1NC(=O)N(c2ccc3c(c2)OCO3)C(=O)/C1=C/c1ccc(N2CCCCC2)o1,-16.9%,4.6%,?,-8.2%,21.1%,-13.3%
COC(=O)C1=Nc2ccccc2/C1=C\c1c(O)n(-c2ccc(Br)cc2)c(=O)[nH]c1=O,35.5µM*,?,-6.0%,-10.2%,?,-22.8%
Cc1ccc(-n2nc3c(=O)n(CC(=O)NCC(C)c4ccccc4)nc(C)c3c2C)cc1 (stereo not drawn),-25.3%,-2.2%,31.0%,-11.0%,-1.9%,-2.1%
CC1=C2C(=O)C3C(CC=C4C[C@@H](O)CC[C@@]43C)[C@@H]2CC[C@]12O[C@@H]1C[C@H](C)CN[C@H]1C2C (stereo partly drawn),nt,nt,nt,10.6%[60.1 µM],nt,31.1%
ClCCN(CCCl)c1ccc(/C=C/c2ccnc3ccccc23)cc1,nt,nt,-12.4%,-15.8%,nt,nt
C=CCSC1=N/C(=C\c2cc(OC)c3c(c2)OCO3)C(=O)S1,?,9.7%,?,-20.8%,22.4µM*,-3.3%
COC(=O)c1ccc(N=C(c2ccccc2)c2c(O)n(C)c(=O)n(C)c2=O)cc1,-0.4%,2.4%,31.6µM*,-15.0%,10.4%,3.7%
Cc1[nH]n(-c2ccccc2)c(=O)c1C(c1cccc([N+](=O)[O-])c1O)c1c(C)[nH]n(-c2ccccc2)c1=O,-21.1%,10µM*,0.282µM*,-12.2%,0.0%,-2.0%
COc1cccc(-n2c(/C=C/c3ccc(O)c(O)c3)nc3ccccc3c2=O)c1,28.2µM*,17.2%,22.4µM*,-43.2%,8.91µM*,-12.7%
COC1C(C)OC(OC2CC(C)(O)Cc3cc4c(c(O)c32)C(=O)c2c(O)cc3c(c2C4=O)OC2OC3(C)C(O)C(N(C)C)C2O)C(OC)C1(C)OC (stereo not drawn),?,8.3%,?,25.1µM*,nt,nt
CC[C@@H](CO)Nc1nc(NCc2ccccc2)c2ncn(C(C)C)c2n1,nt,nt,nt,-13.8%[60.1 µM],nt,?
CCc1cc(OC)c(CC(C)N)cc1OC (stereo not drawn),nt,8.0%[99.4 µM],nt,nt,nt,nt
Brc1c(Br)c(Br)c2n[nH]nc2c1Br,-2.1%[57.1 µM],nt,?,?,5.5%[57.1 µM],28.2µM*
COc1cc(CC(C)N)c(OC)cc1C (stereo not drawn),nt,-1.7%[99.4 µM],nt,nt,nt,nt
CC1=NNC(=O)C1Br (stereo not drawn),-4.8%,3.4%,28.2µM*,-12.7%,nt,nt
COc1ccc(C[C@H]2c3cc(OC)c(OC)cc3CCN2C)cc1OC,nt,nt,nt,0.7%[12 µM],nt,8.91µM*
